Test [1] in a line: qHTS assay to identify small molecule antagonists of the estrogen related receptor (ERR) signaling pathway from Tox21 library - cell viability counter screen (AID 1224834). Further: on the % scale 0 is the no-effect control and ±100 the full control effect; nearly all actives have a fitted effect of over 30% in size. The procedure, abridged: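 ERR reporter cells were plated 6 h before compound addition, then exposed to test compounds in DMSO for 17.5 h at 37 C. Viability was read as CellTiter-Fluor fluorescence after a 30-minute incubation at 37 C.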
A general note: In qHTS, concentration-response curves come from the screen itself.

The target in test [2] is Luciferin 4-monooxygenase (Photinus pyralis) (UniProt P08659). As to the kind of experiment: qHTS assay to identify small molecule inhibitors of firefly luciferase (AID 1224835). Further: on the % scale 0 is the no-effect control and ±100 the full control effect; nearly all actives have a fitted effect of over 25% in size. The procedure, abridged:
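Inhibition of purified Photinus luciferase is measured by luminescence. Substrate levels (D-luciferin, ATP) sit at their KM values. Each compound is tested in a concentration series.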

Test [3] in a line: qHTS assay to identify small molecule agonists of the constitutive androstane receptor (CAR) signaling pathway - cell viability counter screen (AID 1224836). Further: on the % scale 0 is the no-effect control and ±100 the full control effect; nearly all actives have a fitted effect of over 45% in size. The procedure, abridged:
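Double-stable HepG2 hepatoma cells (hCAR plus CYP2B6-2.2kb) are treated for 23 h at 37 C with test compounds in 15-point concentration series. PK11195 at 0.75 uM final is co-added. Cell viability is quantified by CellTiter-Fluor.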

Test [4] can be described thus: qHTS assay to identify small molecule antagonists of the constitutive androstane receptor (CAR) signaling pathway - cell viability counter screen (AID 1224837). Further: on the % scale 0 is the no-effect control and ±100 the full control effect; nearly all actives have a fitted effect of over 45% in size. Put shortly:
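HepG2 cells stably expressing hCAR and a CYP2B6-2.2kb reporter were plated and pre-incubated 4 hr at 37 C/5% CO2, then given compounds at 15 concentrations plus 50 nM CITCO (final). After 23 hr, viability was read by CellTiter-Fluor fluorescence.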

Test [5] deals with Nuclear receptor subfamily 1 group I member 3 (Homo sapiens) (UniProt Q14994). Description: qHTS assay to identify small molecule antagonists of the constitutive androstane receptor (CAR) signaling pathway (AID 1224838). Further: nearly all actives have a fitted effect of over 40% in size. Further: potency means the concentration at half of the fitted maximal effect. The procedure, abridged:
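HepG2 cells stably co-transfected with hCAR and a CYP2B6-2.2kb luciferase reporter were seeded 4 h before compound addition at 15 concentrations. Cells were stimulated with 50 nM CITCO (final) for 24 h at 37 C; luciferase luminescence was then read.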

For test [6] the target is unchanged. Description: qHTS assay to identify small molecule agonists of the constitutive androstane receptor (CAR) signaling pathway (AID 1224839).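 Further: HepG2 cells stably carrying human CAR and a CYP2B6 luciferase reporter; on the % scale 0 is the no-effect control and ±100 the full control effect; nearly all actives have a fitted effect of over 15% in size.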 Put shortly:
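Readout: firefly luciferase luminescence via ONE-Glo. System: HepG2 double-stable for hCAR and CYP2B6-2.2kb. Conditions: 15-point compound titration, PK11195 at 0.75 uM final, 24 h incubation.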

Test [7] is described as follows: qHTS assay to identify small molecule antagonists of the estrogen related receptor signaling pathway with the pleiotropic PPARgamma coactivator (PGC) from Tox21 10K library - cell viability counter screen (AID 1224840; active means well fitted cell-killing curve with a large enough effect in the repeat runs, not every such curve was filed as active; further: on the % scale 0 is the no-effect control and ±100 the full control effect; nearly all actives have a fitted effect of over 40% in size). Put shortly: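 PGC/ERR cells were seeded at 2,000 cells/well and left 6 hours at 37 C/5% CO2 before pin-tool addition of compounds in DMSO. After 17.5 hours at 37 C, CellTiter-Fluor was added and fluorescence read 30 minutes later.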

Test [8] has as its target Thyrotropin receptor (Homo sapiens) (UniProt P16473). Description: qHTS assay to identify small molecule agonists of the thyroid stimulating hormone receptor (TSHR) signaling pathway (AID 1224843; calls by dose curve; further: on the % scale 0 is the no-effect control and ±100 the full control effect; nearly all actives have a fitted effect of over 45% in size). Put shortly: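 Screening of the Tox21 10K collection used HEK293 cells engineered with TSHR at 800 cells per well. After a 30-min room-temperature compound exposure, HTRF cAMP reagents were added and fluorescence recorded 1 h later.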

Test [9] can be described thus: qHTS assay to identify small molecule agonists of the hypoxia (HIF-1) signaling pathway - cell viability counter screen (AID 1224844; calls by dose curve; further: on the % scale 0 is the no-effect control and ±100 the full control effect; nearly all actives have a fitted effect of over 50% in size). Put shortly:
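HRE-bla ME-180 cells in medium with 0.5% dialyzed FBS were preincubated 5 hrs at 37C, exposed to compounds for 17 hrs, then viability was read as CellTiter-Glo luminescence after 30 min at room temperature, in the reporter wells.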

The nature of test [10]: qHTS assay to identify small molecule agonists of H2AX (AID 1224845; active means well fitted activation curve with a large enough effect in the signal ratio in the repeat runs, not every such curve was filed as active; the % refers to the signal ratio; further: on the % scale 0 is the no-effect control and ±100 the full control effect). The procedure, abridged:
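Phospho-H2AX Ser139 measured by HTRF (ex 320 nm; em 665 and 620 nm) after 24 hr antibody incubation. Compounds, 15 concentrations, 0.76% DMSO, were applied to CHO-K1 cells for 3hr at 37C before lysis.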

Test [11] is described as follows: qHTS assay to identify small molecule agonists of the hypoxia (HIF-1) signaling pathway (AID 1224846; active means well fitted activation curve with a large enough effect in the signal ratio in the repeat runs, not every such curve was filed as active; the % refers to the signal ratio; further: on the % scale 0 is the no-effect control and ±100 the full control effect). The procedure, abridged: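 HRE-bla ME-180 cells (beta-lactamase reporter under hypoxia response element) were plated at 2,000 cells/well in medium with 0.5% dialyzed FBS, rested 5 hrs, then given compounds in DMSO for 17 hrs at 37C, 5% CO2. Reporter induction was read with CCF4-AM FRET substrate.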

Test [12] is described as follows: qHTS assay to identify small molecule agonists of H2AX - cell viability counter screen (AID 1224847; calls by dose curve;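 further: wild-type CHO-K1 cells; top concentration of the series differs between compounds; on the % scale 0 is the no-effect control and ±100 the full control effect; nearly all actives have a fitted effect of over 30% in size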). The procedure, abridged:
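For this counter screen, overnight-attached CHO-K1 cells received test compounds (15 concentrations, 0.76% DMSO final); 3 hr later at 37C, CellTiter-Glo reagent was added and luminescence recorded after 30 min at room temperature.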

Test [13] is described as follows: qHTS RealTime-Glo MT Cell Viability Assay in HepG2 cells - 24 hour (AID 1224867). Further: on the % scale 0 is the no-effect control and ±100 the full control effect; nearly all actives have a fitted effect of over 50% in size. The procedure, abridged:
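qHTS, HepG2, 600 cells/well, RealTime-Glo (NanoLuc + prosubstrate) added with cells; 5 h preincubation; DMSO compound addition; 37 C; luminescence at 0/8/16/24/32/40 h.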

Test [14] in a line: qHTS RealTime-Glo MT Cell Viability Assay in HEK293 cells - 32 hour (AID 1224868). Further: top concentration of the series differs between compounds; on the % scale 0 is the no-effect control and ±100 the full control effect; nearly all actives have a fitted effect of over 50% in size. Put shortly:
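Assay medium contained NanoLuc luciferase plus cell-permeant prosubstrate, added with HEK293 cells at 600 cells/well. After 5 h at 37 C/5% CO2 compounds were added; plates stayed at 37 C for 40 h with serial luminescence reads.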

The nature of test [15]: A CellTox Green Cytotoxicity Assay to monitor cytotoxicity in HEK293 cells - 0 hour (AID 1224869). Further: nearly all actives have a fitted effect of over 50% in size. Further: potency means the concentration at half of the fitted maximal effect. On Cytotoxicity: on the % scale 0 is the no-effect control and ±100 the full control effect. The procedure, abridged: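 HEK293 cells premixed with CellTox Green dye were seeded at 600 cells/well and left 5 h at 37 C/5% CO2 before pin transfer of 23 nL compound in DMSO. Fluorescence from dye bound to dead-cell DNA was read during 40 h treatment.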
The nature of test [16]: qHTS assay to identify small molecule antagonists of the estrogen related receptor signaling pathway with the pleiotropic PPARgamma coactivator (PGC) from Tox21 10K library (AID 1224841; call rule not given here). The procedure, abridged:
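PGC/ERR reporter cells were seeded at 2,000 cells/well and held 6 hours at 37 C/5% CO2 before pin-tool addition of compounds in DMSO. After 18 hours at 37 C, One-Glo was added and luminescence read after 30 minutes at room temperature.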

The nature of test [17]: qHTS assay to identify small molecule antagonists of the estrogen related receptor (ERR) signaling pathway from Tox21 library (AID 1224848). Put shortly:
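Antagonist-mode screen of the Tox21 10K library in an NTP-provided ERR reporter cell line; 18 h compound exposure at 37 C, luminescence measured with ONE-Glo.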

Test [18] can be described thus: qHTS assay to identify small molecule agonists of the estrogen related receptor (ERR) signaling pathway from Tox21 library (AID 1224849; calls by dose curve; further: on the % scale 0 is the no-effect control and ±100 the full control effect; nearly all actives have a fitted effect of over 15% in size). The conditions noted are these: ERR reporter cell line, ONE-Glo luciferase, 18 h; at 92.4 µM (top of the series) unless noted. The procedure, abridged:
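ERR reporter cell line (NTP) seeded, rested 6 h at 37 C/5% CO2, then pinned with Tox21 compounds in DMSO. After 18 h at 37 C, ONE-Glo luciferase luminescence was read following 30 min at room temperature.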

From PubChem BioAssay (Tox21) come the findings set out here.

Each structure is given as a SMILES string. Several values for one entry are separate records, joined by “and”; a condition that tells them apart may be missing. Equal entries are not always repeated. Records with an inconclusive call do not appear. The source holds several records for some structures; these can differ, active in one and inactive in another. Activity calls are given as the source filed them. Unless noted, the call rests on the fitted dose curve; in most records, active means well fitted curve in the direction sought with a large enough effect in the repeat runs; inconclusive means weak or mixed curves; inactive means no such curve, though single readings can be large; an effect the other way counts as inactive or inconclusive.

Luciferin 4-monooxygenase (Photinus pyralis), sequence (P08659 whole entry, looked up): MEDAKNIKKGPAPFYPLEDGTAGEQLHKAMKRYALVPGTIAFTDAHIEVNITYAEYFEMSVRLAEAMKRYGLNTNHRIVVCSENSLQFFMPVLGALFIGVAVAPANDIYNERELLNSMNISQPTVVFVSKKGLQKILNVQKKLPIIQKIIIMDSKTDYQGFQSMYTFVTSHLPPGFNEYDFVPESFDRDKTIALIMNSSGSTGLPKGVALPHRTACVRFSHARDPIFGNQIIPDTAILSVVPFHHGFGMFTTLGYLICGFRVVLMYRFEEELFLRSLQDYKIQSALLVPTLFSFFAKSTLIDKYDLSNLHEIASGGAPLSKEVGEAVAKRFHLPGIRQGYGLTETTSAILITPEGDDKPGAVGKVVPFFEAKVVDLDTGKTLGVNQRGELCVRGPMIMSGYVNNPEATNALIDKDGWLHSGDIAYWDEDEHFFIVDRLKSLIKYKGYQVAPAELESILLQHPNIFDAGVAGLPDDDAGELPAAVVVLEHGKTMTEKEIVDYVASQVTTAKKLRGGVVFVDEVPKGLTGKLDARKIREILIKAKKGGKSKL
Thyrotropin receptor (Homo sapiens), sequence (P16473 whole entry, looked up): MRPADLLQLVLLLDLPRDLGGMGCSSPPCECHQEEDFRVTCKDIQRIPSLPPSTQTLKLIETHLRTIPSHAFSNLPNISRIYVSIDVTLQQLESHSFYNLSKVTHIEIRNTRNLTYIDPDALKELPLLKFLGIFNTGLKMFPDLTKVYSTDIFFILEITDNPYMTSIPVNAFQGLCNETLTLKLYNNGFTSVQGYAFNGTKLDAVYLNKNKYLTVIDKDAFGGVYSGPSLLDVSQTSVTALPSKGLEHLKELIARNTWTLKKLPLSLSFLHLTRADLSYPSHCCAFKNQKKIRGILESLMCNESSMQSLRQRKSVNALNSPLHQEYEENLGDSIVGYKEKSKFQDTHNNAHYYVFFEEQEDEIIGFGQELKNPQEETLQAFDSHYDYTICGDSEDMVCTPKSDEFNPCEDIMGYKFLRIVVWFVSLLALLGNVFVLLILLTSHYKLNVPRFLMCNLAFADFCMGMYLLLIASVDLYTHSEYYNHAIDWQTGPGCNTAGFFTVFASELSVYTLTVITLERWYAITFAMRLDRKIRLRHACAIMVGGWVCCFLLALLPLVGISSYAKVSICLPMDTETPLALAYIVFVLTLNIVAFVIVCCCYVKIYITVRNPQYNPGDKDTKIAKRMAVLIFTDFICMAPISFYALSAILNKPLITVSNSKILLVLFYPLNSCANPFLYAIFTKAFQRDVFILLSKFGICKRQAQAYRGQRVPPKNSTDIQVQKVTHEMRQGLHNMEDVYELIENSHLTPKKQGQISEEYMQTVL
Nuclear receptor subfamily 1 group I member 3 (Homo sapiens), sequence (Q14994 whole entry, looked up): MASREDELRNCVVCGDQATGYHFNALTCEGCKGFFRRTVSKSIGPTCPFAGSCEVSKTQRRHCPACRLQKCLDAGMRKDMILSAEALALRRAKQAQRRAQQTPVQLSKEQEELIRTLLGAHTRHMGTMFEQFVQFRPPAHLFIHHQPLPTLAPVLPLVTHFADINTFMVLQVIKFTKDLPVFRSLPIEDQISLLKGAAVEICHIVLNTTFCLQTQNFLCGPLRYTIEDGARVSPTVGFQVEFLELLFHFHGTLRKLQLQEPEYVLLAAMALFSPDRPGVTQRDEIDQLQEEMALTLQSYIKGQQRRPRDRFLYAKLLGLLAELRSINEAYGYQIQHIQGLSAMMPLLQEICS

On to `O=c1n(CCO)c(=O)n(CCO)c(=O)n1CCO`, for which the Potency entry in test [1], in [2], in [3], in [4], in test [5] and in [6] was “inactive” each time. The Potency result in test [7], in test [8], in test [9], in test [12], in test [13] and in test [14] was “inactive” each time. Further, the compound was classed as inactive in test [10] and in test [11]. Further, the Potency entry in test [15] is “inactive and 43.6 µM (active)”.

For the compound `C[N+](C)(C)CCCCCC[N+](C)(C)C`, the Potency result in test [1], in test [2], in [3], in test [4], in [6] and in test [7] was “inactive” each time. Also, the Potency entry in test [9], in test [12], in [13], in test [14] and in [15] was “inactive” each time. In addition, in test [5], the Potency result is “inactive and 26.6 µM (active)”. In test [10], the compound was classed as inactive.

Consider `CO[Si](CCCOCC1CO1)(OC)OC` (stereo unspecified), for which the Potency result in [1], in test [2], in test [3], in test [4], in test [5] and in test [6] was “inactive” throughout. The Potency entry in test [7], in test [9], in [12], in [13], in test [14] and in test [15] was “inactive” throughout. Moreover, the outcome in test [10] and in [11] was inactive.

On to `CC(C)NCC(O)c1ccc(NS(C)(=O)=O)cc1` (stereo unspecified), for which the Potency result in test [1], in [2], in [3], in [4], in test [5] and in [6] was “inactive” in each case. The Potency result in test [7], in test [8], in test [9], in test [12], in test [13] and in test [14] was “inactive” throughout. Also, the Potency result in [15] was “inactive”. Besides, the result in test [10] was inactive.

As for `OC(CCN1CCCCC1)(c1ccccc1)C1CC2C=CC1C2` (stereo unspecified), the Potency result in [1], in [2], in test [3], in [4], in [5] and in [6] was “inactive” each time. Besides, the Potency result in test [7], in [9], in [12], in test [13] and in test [15] was “inactive” throughout. Further, the compound was classed as inactive in [10] and in [11].

As for `O=Cc1cccc([N+](=O)[O-])c1`, the Potency result in test [1], in test [2], in test [3], in [4], in test [5] and in test [6] was “inactive” in each case. Besides, the Potency result in test [7], in test [9], in test [12], in [17], in test [13] and in test [14] was “inactive” in each case. The Potency result in test [15] was “inactive”. The Potency in test [16] was 24.2 µM (active). For the same compound, the call in [10] and in [11] was inactive. Also, in [18], the activity change, positive = activation was -4.24% (inactive).
